Among the data in PubChem BioAssay are composite z-score and z-score values, retold here.

The subject of experiment [1] is Plasmodium falciparum Sir2 (PF13_0152, Sir2A). The experiment can be described thus: Plasmodium falciparum Sir2A binding compounds – biochemical, small-molecule microarray, 635 nm fluorescence, primary screen (AID 1098).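 Note: score merges spot fluorescence intensity with its signal-to-noise ratio.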 The following applies: fluorescence 635 nm, higher = more signal.
The nature of experiment [2]: probe aDKK1 binding to arrayed compounds – biochemical, biotinylated probe, 635/667 nm fluorescence, primary screen (AID 1099).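 Note: score merges 667nm spot fluorescence with signal to noise across triplicate slides.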 The following applies: small-molecule microarray, higher = more signal.
Experiment [3] in a line: probe aCHRDL2 binding to arrayed compounds – biochemical, biotinylated probe, 635/667 nm fluorescence, primary screen (AID 1100). Conditions: small-molecule microarray, higher = more signal.
Experiment [4] in a line: change in splice reporter luminescence, either direction, cell-based, HEK293, spliceosome inhibition project, primary screen (AID 1101).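 Note: HEK293 cells carrying a splicing-competent luciferase reporter gene; test concentration not given here.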 Conditions: HEK293 splicing luciferase reporter, 24 h, higher = more signal, called active from +8 up or from −8 down. (In general: A reporter such as luciferase makes a cellular process visible.)
Experiment [5] has as its target Fibroblast growth factor 10 (Homo sapiens) (UniProt O15520). In words: compounds binding fibroblast growth factor 10 – biochemical, small-molecule microarray, 635 nm fluorescence, primary screen (AID 1102). Conditions: FGF10 binding, fluorescence 635 nm, higher = more signal.
The test system of experiment [6] is glycogen synthase kinase-3 (GSK3A per assay name; protocol says GSK3B). In words: compounds binding glycogen synthase kinase-3 – biochemical, small-molecule microarray, 635 nm fluorescence, GSK3A, primary screen (AID 1103). Note: the record names both GSK3A and GSK3B. The following applies: fluorescence 635 nm, higher = more signal.
Experiment [7] concerns the target Epidermal growth factor receptor (Homo sapiens) (UniProt P00533). The experiment can be described thus: compounds binding epidermal growth factor receptor – biochemical, small-molecule microarray, 635 nm fluorescence, primary screen (AID 1104).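 Note: score merges 667 nm emission intensity with spot signal to noise over triplicate slides.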 Conditions: EGFR binding, higher = more signal.
The target in experiment [8] is Follistatin-related protein 3 (Homo sapiens) (UniProt O95633). In words: compounds binding follistatin-related protein 3 – biochemical, small-molecule microarray, 635 nm fluorescence, primary screen (AID 1105).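 Note: score merges emission near 667 nm and signal to noise per printed spot across three slides.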 The following applies: FSTL3 binding, higher = more signal.
For experiment [9], the target named is Dickkopf-related protein 1 (Homo sapiens) (UniProt O94907). In words: small molecules binding DKK1 protein – biochemical, small-molecule microarray, 635 nm fluorescence scan, primary screen (AID 1106).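 Note: score merges emission near 667 nm with signal to noise over three replicate slides.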 Conditions: higher = more signal.
Experiment [10] concerns Inhibin beta A chain (activin A). In words: small molecules binding activin A – biochemical, small-molecule microarray, 635 nm fluorescence scan, primary screen (AID 1107).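 Note: mouse activin A protein probed at 4.33 µg/mL on printed slides; score merges bound-protein fluorescence near 667 nm with spot signal-to-noise.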 Conditions: INHBA, higher = more signal.
Experiment [11] concerns Human papillomavirus type 1a protein E7 (residues 44-93). The experiment can be described thus: small molecules binding HPV E7 44-93 – biochemical, small-molecule microarray, residues 44-93, 635 nm fluorescence, primary screen (AID 1108).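 Note: E7 fragment applied at 1 µg/mL in TBST for 1 h at 4 C; score combines spot fluorescence with its signal to noise ratio.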 Conditions: fluorescence 635 nm, higher = more signal.
A short description of experiment [12]: hepatitis C replication reporter changes, two-sided – Huh7 cells, luciferase reporter, HCV replication inhibitor project, primary screen (AID 1109).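 Note: huh7 hepatoma cells harbouring a luciferase neomycin HCV replicon reporter; luciferase luminescence as measure of HCV replicon replication; test concentration not given here.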 The following applies: Huh7 HCV replicon luciferase reporter, 48 h; higher = more signal.
The target of experiment [13] is Left-right determination factor 2 (Homo sapiens) (UniProt O00292). The experiment can be described thus: small molecules binding LEFTY2 protein – biochemical, small-molecule microarray, 635 nm fluorescence scan, primary screen (AID 1110). Conditions: higher = more signal.
The target of experiment [14] is Calmodulin-1 (Homo sapiens) (UniProt P0DP23). The experiment can be described thus: small molecules binding calmodulin-1 with EGTA – biochemical, small-molecule microarray, Cy5-labelled CALM1, profiling panel (AID 1111).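 Note: labelled calmodulin applied in Tris saline Tween buffer holding calcium plus EGTA and DTT.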 The following applies: Cy5-CALM1 binding fluorescence, higher = more signal.
Experiment [15] has the same target. In words: small molecules binding Ca-loaded calmodulin-1 – biochemical, small-molecule microarray, Cy5-labelled CALM1, plus calcium, artefact control for SMM control-protein annotation, profiling panel (AID 1112).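 Note: score merges spot fluorescence with signal to noise from triplicate slides.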 The following applies: Cy5-CALM1 binding fluorescence, higher = more signal.
Experiment [16] can be described thus: probe aWnt5a binding to arrayed compounds – biochemical, biotinylated probe, 635/667 nm fluorescence, primary screen (AID 1113).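 Note: score merges 667 nm fluorescence intensity with signal-to-noise per printed feature.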 Conditions: small-molecule microarray, higher = more signal.
A short description of experiment [17]: probe aShh binding to arrayed compounds – biochemical, biotinylated probe, 635/667 nm fluorescence, primary screen (AID 1114).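 Note: probe is biotin-labelled aShh protein from a stem cell growth factor screen; measures binding of labelled protein to compounds printed on the slide; score merges feature fluorescence at 667 nm with signal-to-noise.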 The following applies: small-molecule microarray, higher = more signal.
A short description of experiment [18]: probe aNog binding to arrayed compounds – biochemical, biotinylated probe, 635/667 nm fluorescence, primary screen (AID 1115).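 Note: probe is biotinylated aNog protein used at 0.15 µg/mL for 1 h at 4 C; z-score combines 667 nm fluorescence of each spot with its signal to noise.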 Conditions: small-molecule microarray, higher = more signal.
Experiment [19] deals with Torsin-1A-interacting protein 1 (Homo sapiens) (UniProt Q5JTV8). The experiment can be described thus: compound microarray binding of lysate hLAP1 – cell lysate, small-molecule microarray, COS7 lysate, 635/667 nm fluorescence, primary screen (AID 1116). The following applies: 635 nm fluorescence, higher = more signal.
For experiment [20], the target named is Alpha-bungarotoxin (Bungarus multicinctus) (UniProt P60615). In words: compounds binding labelled alpha-BTX control protein – biochemical, small-molecule microarray, Alexa647 label, 635/667 nm fluorescence, artefact control for SMM control protein annotation, profiling panel (AID 1117). The following applies: alpha-BTX-A647 binding fluorescence, higher = more signal.

Calls of active or inactive are those of the source.

Chain of Fibroblast growth factor 10 (Homo sapiens) (O15520 whole entry, looked up): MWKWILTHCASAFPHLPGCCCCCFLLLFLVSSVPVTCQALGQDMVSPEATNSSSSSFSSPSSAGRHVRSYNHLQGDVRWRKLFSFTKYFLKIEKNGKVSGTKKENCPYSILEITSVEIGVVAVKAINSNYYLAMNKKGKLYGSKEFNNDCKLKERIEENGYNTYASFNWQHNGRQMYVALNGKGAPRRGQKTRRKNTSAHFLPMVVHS
Chain of Follistatin-related protein 3 (Homo sapiens) (O95633 whole entry, looked up): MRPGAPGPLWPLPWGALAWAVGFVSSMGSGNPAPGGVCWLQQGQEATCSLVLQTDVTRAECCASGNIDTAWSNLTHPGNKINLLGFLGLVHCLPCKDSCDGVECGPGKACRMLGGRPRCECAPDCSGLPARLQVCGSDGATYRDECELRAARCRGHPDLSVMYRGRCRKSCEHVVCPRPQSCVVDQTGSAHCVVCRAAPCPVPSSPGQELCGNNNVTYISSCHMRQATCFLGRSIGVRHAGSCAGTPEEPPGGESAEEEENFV
Chain of Torsin-1A-interacting protein 1 (Homo sapiens) (Q5JTV8 whole entry, looked up): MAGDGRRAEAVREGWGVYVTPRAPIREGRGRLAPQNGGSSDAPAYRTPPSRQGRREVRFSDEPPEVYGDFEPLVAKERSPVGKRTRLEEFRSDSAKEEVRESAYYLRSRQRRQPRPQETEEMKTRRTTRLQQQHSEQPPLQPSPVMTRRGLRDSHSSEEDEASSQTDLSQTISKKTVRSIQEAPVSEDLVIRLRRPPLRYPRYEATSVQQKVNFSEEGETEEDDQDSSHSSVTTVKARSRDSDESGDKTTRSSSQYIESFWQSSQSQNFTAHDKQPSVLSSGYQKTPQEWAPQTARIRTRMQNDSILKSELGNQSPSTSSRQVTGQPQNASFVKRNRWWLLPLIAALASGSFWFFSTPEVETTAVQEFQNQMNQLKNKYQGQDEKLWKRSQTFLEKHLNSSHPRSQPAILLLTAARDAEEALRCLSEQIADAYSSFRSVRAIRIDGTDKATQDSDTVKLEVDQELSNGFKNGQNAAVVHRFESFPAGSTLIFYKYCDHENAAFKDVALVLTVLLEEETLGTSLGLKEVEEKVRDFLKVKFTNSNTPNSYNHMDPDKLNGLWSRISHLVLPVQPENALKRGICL
Chain of Left-right determination factor 2 (Homo sapiens) (O00292 whole entry, looked up): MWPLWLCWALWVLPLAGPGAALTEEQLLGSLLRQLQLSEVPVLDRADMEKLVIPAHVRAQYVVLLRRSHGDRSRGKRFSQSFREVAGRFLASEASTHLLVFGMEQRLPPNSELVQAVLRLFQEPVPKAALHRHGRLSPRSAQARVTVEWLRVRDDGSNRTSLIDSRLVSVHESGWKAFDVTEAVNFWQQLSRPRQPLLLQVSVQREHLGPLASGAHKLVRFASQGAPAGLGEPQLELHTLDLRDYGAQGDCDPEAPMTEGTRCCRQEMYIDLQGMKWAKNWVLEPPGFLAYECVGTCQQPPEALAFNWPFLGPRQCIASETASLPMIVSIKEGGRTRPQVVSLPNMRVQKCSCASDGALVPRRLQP
Chain of Epidermal growth factor receptor (Homo sapiens) (P00533 whole entry, looked up): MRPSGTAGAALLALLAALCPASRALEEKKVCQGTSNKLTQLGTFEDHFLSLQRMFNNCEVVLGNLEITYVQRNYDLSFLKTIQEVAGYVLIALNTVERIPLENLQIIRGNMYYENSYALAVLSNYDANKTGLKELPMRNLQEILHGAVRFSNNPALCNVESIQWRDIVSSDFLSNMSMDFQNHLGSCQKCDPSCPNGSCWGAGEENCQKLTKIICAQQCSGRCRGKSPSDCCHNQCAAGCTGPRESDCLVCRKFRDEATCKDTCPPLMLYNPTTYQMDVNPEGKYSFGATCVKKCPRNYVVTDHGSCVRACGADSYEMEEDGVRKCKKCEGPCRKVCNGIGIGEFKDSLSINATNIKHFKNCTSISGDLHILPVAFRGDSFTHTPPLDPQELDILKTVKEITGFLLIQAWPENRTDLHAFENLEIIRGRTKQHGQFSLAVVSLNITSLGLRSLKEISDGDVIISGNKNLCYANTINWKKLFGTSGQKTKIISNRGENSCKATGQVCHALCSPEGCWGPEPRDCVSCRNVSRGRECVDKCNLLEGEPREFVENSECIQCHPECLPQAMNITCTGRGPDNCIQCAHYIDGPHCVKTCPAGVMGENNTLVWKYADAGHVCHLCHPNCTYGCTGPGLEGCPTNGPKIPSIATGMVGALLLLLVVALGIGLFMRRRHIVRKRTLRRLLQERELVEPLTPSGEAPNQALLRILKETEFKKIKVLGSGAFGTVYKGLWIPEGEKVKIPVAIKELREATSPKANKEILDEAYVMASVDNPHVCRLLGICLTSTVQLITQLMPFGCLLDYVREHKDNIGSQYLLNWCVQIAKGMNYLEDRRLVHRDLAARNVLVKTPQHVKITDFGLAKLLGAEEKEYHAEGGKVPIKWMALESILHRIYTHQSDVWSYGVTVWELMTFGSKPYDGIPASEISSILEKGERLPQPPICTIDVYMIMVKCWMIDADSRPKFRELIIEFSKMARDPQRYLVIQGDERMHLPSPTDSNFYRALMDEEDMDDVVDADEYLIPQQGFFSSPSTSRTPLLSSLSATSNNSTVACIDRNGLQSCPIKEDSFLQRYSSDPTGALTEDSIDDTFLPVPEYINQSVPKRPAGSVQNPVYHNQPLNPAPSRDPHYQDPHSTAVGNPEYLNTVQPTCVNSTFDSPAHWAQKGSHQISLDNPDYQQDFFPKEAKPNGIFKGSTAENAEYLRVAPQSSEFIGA
Chain of Alpha-bungarotoxin (Bungarus multicinctus) (P60615 whole entry, looked up): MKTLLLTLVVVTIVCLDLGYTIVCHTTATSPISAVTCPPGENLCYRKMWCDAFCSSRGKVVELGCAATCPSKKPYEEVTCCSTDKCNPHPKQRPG
Chain of Dickkopf-related protein 1 (Homo sapiens) (O94907 whole entry, looked up): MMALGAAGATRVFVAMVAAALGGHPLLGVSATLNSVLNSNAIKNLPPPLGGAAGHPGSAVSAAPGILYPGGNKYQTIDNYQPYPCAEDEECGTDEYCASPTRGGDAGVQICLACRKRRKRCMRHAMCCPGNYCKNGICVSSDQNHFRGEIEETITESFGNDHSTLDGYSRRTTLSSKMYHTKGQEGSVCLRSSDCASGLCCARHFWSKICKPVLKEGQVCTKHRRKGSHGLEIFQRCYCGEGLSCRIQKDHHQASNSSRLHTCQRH

`O=C(C1N=C(c2ccc(OCCCO)cc2)N(c2ccccc2)O1)N1CCOCC1` (stereo not given): the composite z-score in [1] was determined as 0.298; in [2], 0.56; in experiment [3], 0.538; in [5], 1.46; in experiment [6], 1.3; in experiment [7] it was 0.0096. Also, the composite z-score is 0.695 in experiment [8]; 0.858 in experiment [9]; 0.315 in [10]; 1.37 in experiment [11]; 0.677 in [13]; 1.29 in experiment [14]. For the same compound, the composite z-score in [15] is 0.335; in experiment [16], -0.0445; in experiment [17], 0.465; in experiment [18] it was -0.492; in experiment [19] it was 0.832; in experiment [20], 1.12. In addition, the z-score was -0.799 (inactive) in [4] and -2.11 in experiment [12].

On to `CN(C)C(=O)[C@]1(Cc2ccccc2N=[N+]=[N-])N=C(c2ccc(OCCCO)cc2)O[C@@H]1c1ccccc1`, for which the composite z-score in experiment [1] was 1.47; in experiment [2], 0.467; in [3], 0.787; in experiment [5], 0.818; in experiment [6], 1.28; in experiment [7] it was 0.0161. Also, the composite z-score was 0.373 in experiment [8]; -0.121 in [9]; 0.545 in [10]; 1.08 in experiment [11]; 0.104 in experiment [13]; 0.516 in experiment [14]. Moreover, the composite z-score in experiment [15] was 0.0377; in experiment [16], -0.329; in experiment [17] it was -0.116; in experiment [18], 0.973; in [19], 0.897; in experiment [20], 1.3. Also, the z-score in [4] is -1.17 (inactive); in experiment [12], -1.85.

Regarding `COCCOC(=O)N1C(=O)[C@@]2(c3ccccc31)[C@H](c1ccc(O)cc1)N1[C@H](c3ccccc3)[C@H](c3ccccc3)OC(=O)[C@H]1[C@@H]2C(=O)NC[C@H](O)c1ccccc1`, the composite z-score in experiment [1] is 1.12; in [2], -0.0866; in experiment [3] it was -0.0184; in experiment [5] it was 0.12; in [6], 0.191; in experiment [7], -0.291. For the same compound, the composite z-score is -0.195 in [8]; -0.341 in [9]; -0.202 in [10]; 0.01 in experiment [11]; 0.25 in experiment [13]; 1.34 in [14]. Moreover, the composite z-score in [15] is 0.682; in [16], -0.0643; in experiment [17] it was 0.289; in experiment [18] it was 0.35; in experiment [19], 0.261; in experiment [20], 0.14. For the same compound, the z-score was -1.07 (inactive) in [4] and -0.296 in experiment [12].

As to `CCCC[C@@H]1C[C@H]1[C@@H](NC(=O)c1ccco1)c1ccc(Cl)cc1`, the composite z-score in experiment [1] is 0.428; in [2], 0.807; in experiment [3], 1.03; in [5], 0.438; in experiment [6] it was 1.15; in experiment [7], -0.0272. In addition, the composite z-score worked out at 0.0636 in experiment [8]; 0.461 in experiment [9]; 0.89 in experiment [10]; 1.28 in experiment [11]; 0.232 in experiment [13]; 1.68 in experiment [14]. Besides, the composite z-score was 1.1 in experiment [15]; -0.0125 in [16]; 0.336 in experiment [17]; 0.314 in experiment [18]; 1.4 in experiment [19]; 1.33 in experiment [20]. Further, the z-score is -0.659 (inactive) in [4] and -2.37 in experiment [12].

Consider `COCCOC(=O)N1C(=O)[C@@]2(c3cc(C#CCCO)ccc31)[C@H](C(=O)N1CCc3cc(OC)c(OC)cc3C1)[C@H]1C(=O)O[C@H](c3ccccc3)[C@H](c3ccccc3)N1[C@@H]2c1ccc(O)cc1`, for which the composite z-score came out at 1.58 in [1]; 0.0869 in experiment [2]; 0.43 in experiment [3]; 1.06 in experiment [5]; 1.29 in experiment [6]; 0.413 in experiment [7]. For the same compound, the composite z-score in experiment [8] was 0.81; in experiment [9], 0.547; in experiment [10] it was -0.132; in experiment [11], 1.41; in experiment [13] it was 0.332; in [14], 0.527. The composite z-score was 0.294 in [15]; -0.1 in [16]; 0.123 in [17]; 0.119 in [18]; 0.987 in experiment [19]; 1.24 in experiment [20]. The values for the z-score in experiment [4] and in experiment [12] were -0.341 (inactive) and -1.34, respectively.
